The record followed here is PubChem BioAssay AID2284201 (EPA ToxCast).

Molecules are shown by their SMILES. Activity calls are given as the source filed them. How the source made its calls: active means hit-call score of the fitted dose curve at least 0.9, where 1 is the maximum; inactive means score below 0.9.

By AC50 is commonly meant the midpoint of the concentration-response curve, whichever way the signal moves.

The target in the test is SLC6A2 (gene 6530) (UniProt P23975). In words: ERF_FR_TR_hSLC6A2: Eurofins (ERF) Radioligand Transport Binding LeadHunter Assay for human Norepinephrine NET Antagonism, conducted at France lab site. Here is the method: ERF_FR_TR_hSLC6A2 is a biochemical, single-readout assay that uses extracted gene-proteins in a cell-free assay. Measurements were taken 2 hour after chemical dosing in a 96-well plate. See NET Human Norepinephrine Transporter Binding (Antagonist Radioligand) Assay, Cerep.ERF_FR_TR_hSLC6A2 is an assay component calculated from the ERF_FR_TR_hSLC6A2 assay. It is designed to measure radioligand binding using a type of binding reporter as detected by scintillation counting with radiometry technology.Data from the assay component ERF_FR_TR_hSLC6A2 was analyzed at the assay endpoint, ERF_FR_TR_hSLC6A2, in the positive analysis fitting direction relative to DMSO as the negative control and baseline of activity. Using a type of binding reporter, loss-of-signal activity can be used to understand changes in enzymatic activity as they relate to gene SLC6A2. To generalize the intended target to other relatable targets, this assay endpoint is annotated to the transporter intended target family, where the subfamily is SLC6 / Monoamine.
SLC6A2 (gene 6530), sequence (P23975 whole entry, looked up): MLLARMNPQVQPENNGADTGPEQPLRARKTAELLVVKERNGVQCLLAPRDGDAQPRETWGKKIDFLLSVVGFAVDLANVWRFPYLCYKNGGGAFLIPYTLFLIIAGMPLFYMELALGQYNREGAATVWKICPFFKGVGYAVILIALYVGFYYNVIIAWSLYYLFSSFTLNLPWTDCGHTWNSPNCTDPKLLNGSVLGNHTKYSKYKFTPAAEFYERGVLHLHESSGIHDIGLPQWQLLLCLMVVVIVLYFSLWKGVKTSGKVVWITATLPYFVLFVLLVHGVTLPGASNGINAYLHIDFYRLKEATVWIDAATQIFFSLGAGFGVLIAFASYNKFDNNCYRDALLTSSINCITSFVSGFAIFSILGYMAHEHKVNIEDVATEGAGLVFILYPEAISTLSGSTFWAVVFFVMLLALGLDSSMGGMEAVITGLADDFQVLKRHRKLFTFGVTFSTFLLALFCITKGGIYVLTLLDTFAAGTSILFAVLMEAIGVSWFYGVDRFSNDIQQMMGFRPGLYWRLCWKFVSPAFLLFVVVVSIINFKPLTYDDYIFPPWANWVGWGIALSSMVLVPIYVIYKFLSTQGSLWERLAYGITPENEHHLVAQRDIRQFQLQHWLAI
Human cells are incubated for 120 minutes at 4C with [3H]nisoxetine (1 nM) ligand and protriptyline as control inhibitor. Test Sample Requirements: Minimum for 1) Screen: 60 ul of 10 mM stock -OR- 1 mg (pre-weighed) for 10 uM final testing. 2) Dose Response: 90 ul of 10 mM stock -OR- 1 mg (pre-weighed) for a top concentration at 10 uM.
`COc1cc(/C=C/C(=O)CC(=O)/C=C/c2ccc(O)c(OC)c2)ccc1O`: the AC50 was 2630 nM (active).
On to `CCCCC[C@H](O)CC(=O)CCc1ccc(O)c(OC)c1`, for which the compound was classed as inactive.
`COc1cc(CCC(=O)CC(=O)CCc2ccc(O)c(OC)c2)ccc1O`: the compound was classed as inactive.
For `O=C(/C=C/c1ccc(O)cc1)CC(=O)/C=C/c1ccc(O)cc1`, the AC50 is 2120 nM (active).
